In PubChem BioAssay AID651661 (Broad Institute, 2012):
Screen size: about 350,000 compounds; about 2,300 (0.66%) were called active. Only a selection was taken, and actives are over-represented in it overall. Unmarked numbers belong to inactive results.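 The calls were made as follows: active = mean inhibition of at least 50% after viability correction, with every replicate also passing that limit; inconclusive = mean reaches 50% but only one of two replicates passes; inactive = the rest.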

assay: blockers of EWS/Fli transcriptional output – A673 cells, NR0B1 luciferase, luminescence, MLPCN library, primary screen (AID 651661); settings: A673 NR0B1-luciferase reporter, viability-normalised; at 12.6 µM; active compounds read high;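 also: firefly luciferase signal divided by Alamar Blue viability fluorescence both relative to DMSO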

Row | SMILES | inhibition
1 | O=C([C@H]1[C@H](CO)[C@H]2Cn3c(cccc3=O)[C@@H]1N2Cc1cocn1)N1CCCCC1 | -0.44%
2 | COc1ccc(NC(=O)C2(C)Cc3c(-c4cccc(NC(C)=O)c4)ccnc3O2)cc1 (stereo not given) | 72% (active)
3 | COc1ccc(Cn2c(=S)[nH]c3cc(C(=O)N4CCCCC4)ccc3c2=O)cc1 | -2.4%
4 | CC(C)OCCCNC(=O)CN1C(=O)/C(=C/c2ccccc2F)Oc2ccccc21 | -9.7%
5 | O=C(O)C(=Cc1ccc([N+](=O)[O-])cc1)CCc1ccccc1 | 5.5%
6 | COc1ccc2c3c(n(C)c2c1)[C@@H](CO)N(C)CC31CN(S(=O)(=O)c2cccs2)C1 | 3.63%
7 | O=C(C[C@@H]1C[C@@H]2c3cc(NS(=O)(=O)c4ccc(F)cc4)ccc3O[C@@H]2[C@@H](CO)O1)N1CCOCC1 | -1.95%
8 | CC(=O)Nc1ccc(C=Cc2ccc([N+](=O)[O-])cc2)cc1 | -72.7%
9 | CCn1c(C(O)c2cc(OC)ccc2OC)nc2ccccc21 (stereo not given) | -24.1%
10 | Cc1ccc(S(=O)(=O)CCC(=O)Nc2nnc(CC(C)C)s2)cc1 | -2.4%
11 | N#C[C@@H]1[C@H](c2ccc(-c3cccnc3)cc2)[C@H](CO)N1C(=O)C1CC1 | -1.35%
12 | N#C[C@@H]1[C@@H](c2ccc(C#Cc3cccc(F)c3)cc2)[C@@H](CO)N1C(=O)C1CCC1 | -10%
13 | Cc1cc(C(=O)Nc2cccc3c2O[C@H](CN(C)C(=O)Nc2ccccc2)[C@@H](C)CN([C@H](C)CO)C3=O)n(C)n1 | -4.28%
14 | CCOc1ccc(CCN2C(=O)c3cccnc3C2=O)cc1OCC | 9.92%
15 | COC(=O)c1cc(C(=O)N(Cc2ccccc2)c2ccccn2)cc([N+](=O)[O-])c1 | 7.71%
16 | CS(=O)(=O)N1CCN(C(=O)c2cc3ccccc3oc2=O)CC1 | -13.4%
17 | CN(C)C(=O)[C@@H]1[C@@H](CO)[C@@H]2Cn3c(ccc(C4=CCCC4)c3=O)[C@H]1N2Cc1ccccn1 | -3.42%
18 | C[C@H]1CN([C@@H](C)CO)C(=O)c2cc(-c3ccncc3)cnc2O[C@@H]1CN(C)C(=O)c1cccc(F)c1 | -6.09%
19 | CCNC(=O)Nc1ccc2c(c1)C(=O)N(C)[C@@H]1CC[C@@H](CC(=O)NC3CCCCC3)O[C@H]1CO2 | 6.61%
20 | COc1ccc(S(=O)(=O)N(C)C[C@@H]2Oc3ccc(NC(=O)C4CC4)cc3CC(=O)N([C@@H](C)CO)C[C@H]2C)cc1 | -1.28%
21 | O=C(C[C@H]1C[C@@H]2c3cc(NC(=O)C4CCOCC4)ccc3O[C@@H]2[C@H](CO)O1)NCC1CC1 | 2.22%
22 | C[C@H](CO)N1C[C@H](C)[C@@H](CN(C)Cc2ccc(Cl)c(Cl)c2)Oc2ccc(NC(=O)Nc3ccc(C(F)(F)F)cc3)cc2CC1=O | 72.5% (active)
23 | CCCNC(=O)c1c(Cl)cnn1-c1ccc(C)cc1 | -130%
24 | C[C@@H]1CN([C@H](C)CO)C(=O)Cc2cc(NC(=O)CCCCCC(=O)Nc3ccccc3N)ccc2O[C@H]1CN(C)S(=O)(=O)c1ccc(F)cc1 | -11%
25 | C[C@@H]1C[C@@H]2O[C@H]2/C=C\C=C\C(=O)Cc2c(Cl)c(O)cc(O)c2C(=O)O1 | 76.6% (active)

Row | SMILES | inhibition
26 | Cc1ccc(S(=O)(=O)N(C)C[C@@H]2Oc3ccc(NS(=O)(=O)c4ccc(F)cc4)cc3CC(=O)N([C@@H](C)CO)C[C@H]2C)cc1 | -0.853%
27 | CC(C)(C)c1ccc(Oc2ccc(N)cc2)cc1 | 65.3% (active)
28 | Cc1cccc(S(=O)(=O)N2C[C@@H]3[C@H](c4ccccc42)[C@@H](CO)N3C(=O)c2ccccc2)c1 | 1.99%
29 | C#CCNc1ccc(C(=O)OCC)cc1 | -46.2%
30 | CO[C@H]1CN(C)C(=O)c2cc(NC(C)=O)ccc2OC[C@H](C)N(C(=O)CN(C)C)C[C@@H]1C | -2.59%
31 | COc1ccccc1-c1ccc2n(c1=O)C[C@@H]1[C@@H](CO)[C@H](C(=O)NCc3ccccc3Cl)N[C@H]21 | -17.8%
32 | C[C@@H]1CCCCO[C@H](CN(C)CC2CCCCC2)[C@H](C)CN([C@H](C)CO)C(=O)c2cc(NS(=O)(=O)c3ccc(F)cc3)ccc2O1 | 24.8%
33 | CC(CN1CCOCC1)OC(=O)c1ccc(Cl)cc1Cl (stereo not given) | -6.54%
34 | Cc1cccc(N(C)C(=O)c2cc3c(=O)[nH]c4ccc(C)cc4c3s2)c1 | 65% (active)
35 | C[C@@H]1CN([C@@H](C)CO)C(=O)Cc2cc(NC(=O)CCCN(C)C)ccc2O[C@@H]1CN(C)Cc1ccc(-c2ccccc2)cc1 | 17.3%
36 | C[C@H]1CCCCO[C@H](CN(C)CC2CCCCC2)[C@@H](C)CN([C@@H](C)CO)C(=O)c2cc(NS(=O)(=O)c3ccc(Cl)cc3)ccc2O1 | 61.5% (active)
37 | O=C(Nc1ccc(F)cc1)N[C@@H]1CC[C@H](CC(=O)N2CCCCC2)O[C@H]1CO | 6.37%
38 | CNC(=O)C[C@@H]1CC[C@H]2[C@@H](COc3ccc(NC(=O)NCc4ccccc4)cc3C(=O)N2C)O1 | -5.62%
39 | C[C@@H]1CCCCO[C@@H](CN(C)Cc2ccc3c(c2)OCO3)[C@@H](C)CN([C@@H](C)CO)C(=O)c2cc(NC(=O)Nc3ccccc3)ccc2O1 | -8.42%
40 | O=C(Nc1ccccc1F)N[C@H]1CC[C@@H](CCNS(=O)(=O)c2ccc(F)cc2)O[C@@H]1CO | 4.92%
41 | C[C@H]1CN([C@@H](C)CO)C(=O)c2cc(/C=C/c3ccccc3)cnc2O[C@@H]1CN(C)C(=O)NC1CCCCC1 | -13.4%
42 | CO[C@@H]1CN(C)C(=O)c2ccc(NC(=O)NC(C)C)cc2OC[C@@H](C)N(Cc2ccc(-c3ccccn3)cc2)C[C@H]1C | 0.576%
43 | CCOc1ccc(OCc2ccc(C(=O)N(C)c3ccccc3)o2)cc1 | -36.4%
44 | CC[n+]1cc(C)ccc1/C=C/c1ccc(N(C)C)cc1 | 57.5% (active)
45 | C[C@H](CO)N1C[C@H](C)[C@@H](CN(C)S(=O)(=O)c2cn(C)cn2)OCCCC[C@H](C)Oc2ccc(NC(=O)Cc3ccccc3)cc2C1=O | 2.69%
46 | O=C(C[C@@H]1C=C[C@@H](NS(=O)(=O)c2ccccc2)[C@H](CO)O1)N1CCN(c2ccccc2)CC1 | 2.46%
47 | CCC(=O)N1CC(=O)N2[C@@H](CO)[C@@H](c3ccc(C#CC4CCCC4)cc3)[C@@H]2C1 | 9.48%
48 | COC(=O)C1=C(C)N(Cc2ccc(C(F)(F)F)cc2)C(=NCc2ccccc2)NC1c1ccccc1C(F)(F)F (stereo not given) | 25.1%
49 | O=C(Nc1ccncc1)c1cc(-c2ccccn2)nc2ccc(Br)cc12 | 17%
50 | O=C(/C=C/Sc1ncn[nH]1)c1ccc(Cl)cc1 | 67% (active)

Row | SMILES | inhibition
51 | O=C(Nc1cc(F)ccc1F)N1CCCCN2[C@H](CO)[C@@H](c3ccc(-c4cccnc4)cc3)[C@@H]2C1 | -2.34%
52 | OCCN1CCN(C(=S)c2ccc(-c3ccccc3)cc2)CC1 | 69% (active)
53 | COc1cccc(S(=O)(=O)N(C)C[C@@H]2Oc3ncc(-c4cccc(C(=O)N(C)C)c4)cc3C(=O)N([C@H](C)CO)C[C@H]2C)c1 | -6.58%
54 | COCC#Cc1ccc([C@H]2[C@H](CO)N3C(=O)CN(C(=O)Nc4ccccc4F)C[C@@H]23)cc1 | 2.04%
55 | CNC[C@H]1OCCCC[C@@H](C)Oc2ccc(NC(=O)c3ccncc3)cc2C(=O)N([C@H](C)CO)C[C@H]1C | 0.415%
56 | C[C@H](CO)N1C[C@H](C)[C@@H](CN(C)CC2CC2)OCCCC[C@H](C)Oc2ccc(NC(=O)Cc3ccccc3)cc2C1=O | 32%
57 | Cc1ccc(S(=O)(=O)Nc2ccc3c(c2)C(=O)N([C@H](C)CO)C[C@H](C)[C@H](CN(C)Cc2ccc(C(=O)Nc4ccccc4N)cc2)OCCCC[C@@H](C)O3)cc1 | 8.6%
58 | Cc1ccc(C)c(S(=O)(=O)N2CCN(C(=O)Nc3ccccc3)CC2)c1 | 1.58%
59 | CC(=O)Nc1ccc(S(=O)(=O)Nc2ccc(N3CCCCC3)cc2)cc1 | 63.2% (active)
60 | C[C@@H]1CN([C@H](C)CO)C(=O)Cc2cc(NC(=O)Nc3ccccc3)ccc2O[C@@H]1CN(C)Cc1ccc(C(F)(F)F)cc1 | -0.517%
61 | COc1ccc(-c2csc3ncnc(N4CCN(S(=O)(=O)c5ccccc5C#N)CC4)c23)cc1 | 22.1%
62 | CCC(=O)Nc1ccc2c(c1)C(=O)N(C)C[C@H](OC)[C@@H](C)CN(C(=O)c1cnccn1)[C@@H](C)CO2 | 4.08%
63 | Nc1c(C(=O)NCc2ccccc2)nnn1Cc1cccc(Cl)c1 | 53% (active)
64 | CO[C@H]1CN(C)C(=O)c2ccc(NC(=O)C3CCC3)cc2OC[C@@H](C)NC[C@H]1C | 10.2%
65 | COc1cnc(-c2ccccn2)nc1Oc1ccc(C(C)(C)C)cc1 | 18.9%
66 | CC(=O)Nc1ccc2c(c1)C(=O)N(C)[C@H]1CC[C@H](CC(=O)NCc3ccccc3Cl)O[C@H]1CO2 | -1.68%
67 | COc1ccccc1NC(=O)N1CC(=O)N2[C@H](C1)[C@H](c1ccc(C#Cc3ccccc3)cc1)[C@@H]2CO | 0.577%
68 | COc1ccc(NC(=O)C2(C)Cc3c(-c4cccc(NC(C)=O)c4)ccnc3O2)cc1OC (stereo not given) | 12.4%
69 | CN(CC(=O)NCc1ccc2c(c1)OCO2)CC(=O)Nc1ccc(F)c(F)c1F | 3.77%
70 | COc1ccc(-c2cc(NC(C)=O)c3ncc(-c4cc(OC)c(OC)c(OC)c4)n3c2)cn1 | 64.5% (active)
71 | COc1ccc(CN(C)C[C@H]2OCCCC[C@H](C)Oc3ccc(NS(C)(=O)=O)cc3C(=O)N([C@H](C)CO)C[C@@H]2C)cc1 | 1.53%
72 | COc1ccc(CNS(=O)(=O)c2cc(-c3cc(C)no3)ccc2C(C)C)cc1 | 55.5% (active)
73 | COc1cccc(S(=O)(=O)N2C[C@@H](O)COC[C@@H]3O[C@H](CC(=O)N4CCN(C)CC4)CC[C@H]32)c1 | 2.56%
74 | CNC(=O)C[C@H]1CC[C@H]2[C@H](COc3ccc(NC(=O)Nc4cccc(C)c4)cc3C(=O)N2C)O1 | -11.4%
75 | COC(=O)C[C@@H]1CC[C@@H]2[C@H](COc3ccc(NC(=O)c4cccc(F)c4)cc3C(=O)N2C)O1 | 61.7% (active)
